# Measurements reported in paper PMC7862700, “An all-to-all approach to the identification of sequence-specific readers for epigenetic DNA modifications on cytosine”.
# Experiments:
# Assay in all cases: DAPPL (digital affinity profiling via proximity ligation, sequencing); 10 mM Tris-HCl pH 7.5, 50 mM NaCl, 1 mM DTT, 4% glycerol, room temperature, 30 min; GST-TFs on glutathione beads, 16-mer random dsDNA library, 0.1% formaldehyde crosslink after washing; high values mean tight binding
# Conditions in all cases: protein: recombinant; tags: N-terminal GST; dsDNA, one strand shown
# FLI1 = target: T1, FLI1 (Homo sapiens, UniProt Q01543 1-452)
# T1 sequence: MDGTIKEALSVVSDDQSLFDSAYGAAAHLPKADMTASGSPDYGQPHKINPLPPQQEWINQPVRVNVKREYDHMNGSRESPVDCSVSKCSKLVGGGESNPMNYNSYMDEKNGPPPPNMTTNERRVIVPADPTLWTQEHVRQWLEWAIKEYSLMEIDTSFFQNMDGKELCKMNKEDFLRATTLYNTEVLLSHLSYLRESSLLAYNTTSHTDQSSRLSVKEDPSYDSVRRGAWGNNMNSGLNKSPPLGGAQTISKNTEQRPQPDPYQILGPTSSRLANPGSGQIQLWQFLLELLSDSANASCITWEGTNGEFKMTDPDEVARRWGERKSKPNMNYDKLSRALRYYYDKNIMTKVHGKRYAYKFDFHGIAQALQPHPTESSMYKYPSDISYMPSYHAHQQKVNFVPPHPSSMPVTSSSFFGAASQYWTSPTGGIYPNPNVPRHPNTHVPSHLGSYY
# In short: (§1)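 Yeast served to express human transcription factors as GST fusions, which were then captured on glutathione beads and labelled with DNA barcodes. Pooled with a tag-only sample, they were incubated with 200 nmole of a 16-mer random double-stranded DNA library for 30 min at room temperature in Tris/NaCl/DTT/glycerol buffer, washed, crosslinked with 0.1% formaldehyde, ligated by proximity, amplified by PCR and sequenced. Dividing each hexamer's read frequency for a factor by its frequency for the tag-only sample gives the binding signal.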
# ELK1 = target: T2, ELK1 (Homo sapiens, UniProt P19419 1-428)
# T2 sequence: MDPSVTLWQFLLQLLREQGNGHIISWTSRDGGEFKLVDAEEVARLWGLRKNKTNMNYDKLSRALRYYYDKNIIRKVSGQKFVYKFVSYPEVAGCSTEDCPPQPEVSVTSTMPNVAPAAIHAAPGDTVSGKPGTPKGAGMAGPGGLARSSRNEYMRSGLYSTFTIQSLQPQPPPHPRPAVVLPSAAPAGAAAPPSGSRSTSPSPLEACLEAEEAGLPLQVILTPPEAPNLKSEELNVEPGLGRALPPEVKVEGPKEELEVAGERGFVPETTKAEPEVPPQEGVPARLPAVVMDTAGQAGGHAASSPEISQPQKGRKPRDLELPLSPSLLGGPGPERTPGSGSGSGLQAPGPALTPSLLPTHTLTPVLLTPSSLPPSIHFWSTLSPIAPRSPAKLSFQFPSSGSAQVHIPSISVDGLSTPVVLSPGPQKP
# In short: as §1
# GABPA = target: T3, GABPA (Homo sapiens, UniProt Q06546 1-454)
# T3 sequence: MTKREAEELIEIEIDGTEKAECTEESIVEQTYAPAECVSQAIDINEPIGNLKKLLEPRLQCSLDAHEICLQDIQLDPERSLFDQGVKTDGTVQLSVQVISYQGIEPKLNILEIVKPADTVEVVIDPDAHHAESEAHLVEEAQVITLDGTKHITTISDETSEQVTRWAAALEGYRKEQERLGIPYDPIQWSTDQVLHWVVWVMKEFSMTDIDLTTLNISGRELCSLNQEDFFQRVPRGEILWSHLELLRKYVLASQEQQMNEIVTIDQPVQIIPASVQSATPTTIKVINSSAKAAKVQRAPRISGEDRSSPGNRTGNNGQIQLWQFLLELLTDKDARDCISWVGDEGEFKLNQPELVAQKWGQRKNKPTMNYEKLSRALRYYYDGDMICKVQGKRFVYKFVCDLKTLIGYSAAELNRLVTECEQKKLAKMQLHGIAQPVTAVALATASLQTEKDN
# In short: as §1
# ERG = target: T4, ERG (Homo sapiens, UniProt P11308 1-479)
# T4 sequence: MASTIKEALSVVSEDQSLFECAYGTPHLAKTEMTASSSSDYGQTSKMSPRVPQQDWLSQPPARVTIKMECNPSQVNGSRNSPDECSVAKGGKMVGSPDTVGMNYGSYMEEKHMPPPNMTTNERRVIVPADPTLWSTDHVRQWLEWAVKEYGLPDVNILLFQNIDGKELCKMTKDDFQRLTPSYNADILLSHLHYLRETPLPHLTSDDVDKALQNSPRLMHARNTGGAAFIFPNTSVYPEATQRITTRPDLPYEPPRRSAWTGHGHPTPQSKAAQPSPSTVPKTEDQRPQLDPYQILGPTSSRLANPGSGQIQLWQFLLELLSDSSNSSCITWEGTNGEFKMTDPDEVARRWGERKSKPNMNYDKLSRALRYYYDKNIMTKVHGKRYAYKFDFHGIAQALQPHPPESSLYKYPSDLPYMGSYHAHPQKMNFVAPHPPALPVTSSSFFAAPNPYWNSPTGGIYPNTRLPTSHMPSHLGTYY
# In short: as §1
# ELF1 = ELF1 (Homo sapiens, UniProt P32519 1-619)
# Sequence of ELF1 (P32519 whole entry): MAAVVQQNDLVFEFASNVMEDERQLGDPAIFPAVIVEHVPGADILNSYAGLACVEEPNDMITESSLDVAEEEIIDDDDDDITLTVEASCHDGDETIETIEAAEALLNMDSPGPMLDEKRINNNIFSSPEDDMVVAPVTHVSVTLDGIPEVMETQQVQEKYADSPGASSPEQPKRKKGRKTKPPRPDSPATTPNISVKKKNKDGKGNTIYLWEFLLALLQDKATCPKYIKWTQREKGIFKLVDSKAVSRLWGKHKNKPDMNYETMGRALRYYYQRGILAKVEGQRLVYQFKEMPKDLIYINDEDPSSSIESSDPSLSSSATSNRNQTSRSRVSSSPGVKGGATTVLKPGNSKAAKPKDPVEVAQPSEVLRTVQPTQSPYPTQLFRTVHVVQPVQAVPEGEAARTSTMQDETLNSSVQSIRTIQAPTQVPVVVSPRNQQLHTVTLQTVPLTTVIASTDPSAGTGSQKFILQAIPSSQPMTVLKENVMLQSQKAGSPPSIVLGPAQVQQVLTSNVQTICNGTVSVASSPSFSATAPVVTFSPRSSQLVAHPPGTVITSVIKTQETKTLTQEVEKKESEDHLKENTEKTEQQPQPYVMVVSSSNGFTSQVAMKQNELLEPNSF
# In short: as §1
# EHF = target: T5, EHF (Homo sapiens, UniProt Q9NZC4 1-300)
# T5 sequence: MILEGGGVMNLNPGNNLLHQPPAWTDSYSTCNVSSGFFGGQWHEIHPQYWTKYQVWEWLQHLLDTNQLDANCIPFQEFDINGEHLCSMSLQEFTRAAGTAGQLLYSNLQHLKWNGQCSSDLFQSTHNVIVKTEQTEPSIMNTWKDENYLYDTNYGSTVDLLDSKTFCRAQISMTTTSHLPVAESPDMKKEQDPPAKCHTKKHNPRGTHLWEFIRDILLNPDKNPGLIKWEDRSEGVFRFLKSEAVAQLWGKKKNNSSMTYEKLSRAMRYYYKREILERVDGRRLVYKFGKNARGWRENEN
# In short: as §1
# SPIB = SPIB (Homo sapiens, UniProt Q01892 1-262)
# Sequence of SPIB (Q01892 whole entry): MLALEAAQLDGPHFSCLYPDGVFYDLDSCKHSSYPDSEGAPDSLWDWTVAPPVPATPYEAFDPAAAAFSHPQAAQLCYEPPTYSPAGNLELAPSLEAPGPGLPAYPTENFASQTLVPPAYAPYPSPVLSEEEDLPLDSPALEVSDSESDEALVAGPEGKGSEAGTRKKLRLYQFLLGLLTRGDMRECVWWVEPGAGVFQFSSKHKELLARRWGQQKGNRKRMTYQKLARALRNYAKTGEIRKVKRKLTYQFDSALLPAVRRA
# In short: as §1
# ELK3 = target: T6, ELK3 (Homo sapiens, UniProt P41970 1-407)
# T6 sequence: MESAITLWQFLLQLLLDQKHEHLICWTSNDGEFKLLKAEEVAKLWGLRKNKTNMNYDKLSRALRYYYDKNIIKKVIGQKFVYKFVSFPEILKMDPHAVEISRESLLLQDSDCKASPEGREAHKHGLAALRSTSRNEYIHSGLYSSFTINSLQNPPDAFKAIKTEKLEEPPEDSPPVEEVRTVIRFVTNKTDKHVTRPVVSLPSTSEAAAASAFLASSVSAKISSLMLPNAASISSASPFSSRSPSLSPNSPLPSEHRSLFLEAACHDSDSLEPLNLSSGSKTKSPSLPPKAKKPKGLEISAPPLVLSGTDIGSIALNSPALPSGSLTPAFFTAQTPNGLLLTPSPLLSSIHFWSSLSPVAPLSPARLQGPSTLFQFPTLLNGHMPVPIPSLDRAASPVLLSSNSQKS
# In short: as §1
# SPIC = target: T7, SPIC (Homo sapiens, UniProt Q8N5J4 1-248)
# T7 sequence: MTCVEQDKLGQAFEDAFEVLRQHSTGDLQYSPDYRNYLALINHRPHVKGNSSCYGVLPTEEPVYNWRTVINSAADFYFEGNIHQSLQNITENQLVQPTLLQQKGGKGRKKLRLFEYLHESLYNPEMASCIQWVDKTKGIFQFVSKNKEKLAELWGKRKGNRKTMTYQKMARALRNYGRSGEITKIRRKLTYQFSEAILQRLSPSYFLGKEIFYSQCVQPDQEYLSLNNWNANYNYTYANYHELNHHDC
# In short: as §1
# ELF4 = ELF4 (Homo sapiens, UniProt Q99607 1-663)
# Sequence of ELF4 (Q99607 whole entry): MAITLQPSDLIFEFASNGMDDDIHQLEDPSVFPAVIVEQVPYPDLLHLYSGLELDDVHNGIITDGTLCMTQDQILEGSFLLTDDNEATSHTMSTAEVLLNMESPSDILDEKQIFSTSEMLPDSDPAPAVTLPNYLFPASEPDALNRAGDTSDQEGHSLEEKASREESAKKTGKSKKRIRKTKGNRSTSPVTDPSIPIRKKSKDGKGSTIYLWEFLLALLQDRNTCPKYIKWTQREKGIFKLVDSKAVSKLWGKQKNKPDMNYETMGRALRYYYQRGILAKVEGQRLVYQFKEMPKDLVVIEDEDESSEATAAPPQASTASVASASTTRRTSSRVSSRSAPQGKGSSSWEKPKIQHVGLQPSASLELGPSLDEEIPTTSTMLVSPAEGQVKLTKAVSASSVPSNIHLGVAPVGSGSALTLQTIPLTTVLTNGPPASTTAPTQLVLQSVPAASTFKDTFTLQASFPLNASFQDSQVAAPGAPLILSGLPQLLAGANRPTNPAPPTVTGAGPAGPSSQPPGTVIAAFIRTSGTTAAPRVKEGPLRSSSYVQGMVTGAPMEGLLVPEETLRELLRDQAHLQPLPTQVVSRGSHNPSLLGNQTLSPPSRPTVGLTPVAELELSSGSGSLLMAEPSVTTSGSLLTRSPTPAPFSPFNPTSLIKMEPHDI
# In short: as §1
sequence,measurement,setting,value
CGTTTA,binding signal,FLI1,"1.08 fold enrichment (6-mer frequency, TF over GST control)"
same,binding signal,ELK1,"1.08 fold enrichment (6-mer frequency, TF over GST control)"
same,binding signal,GABPA,"1.13 fold enrichment (6-mer frequency, TF over GST control)"
same,binding signal,ERG,"1.05 fold enrichment (6-mer frequency, TF over GST control)"
same,binding signal,ELF1,"1.06 fold enrichment (6-mer frequency, TF over GST control)"
same,binding signal,EHF,"1.06 fold enrichment (6-mer frequency, TF over GST control)"
same,binding signal,SPIB,"1.11 fold enrichment (6-mer frequency, TF over GST control)"
same,binding signal,ELK3,"1.12 fold enrichment (6-mer frequency, TF over GST control)"
same,binding signal,SPIC,"1.03 fold enrichment (6-mer frequency, TF over GST control)"
same,binding signal,ELF4,"1.07 fold enrichment (6-mer frequency, TF over GST control)"
